In the supplement of paper PMC6555819 one finds PBM binding z-score data, which are given here for 14 sequences.

Common to all, as to assay: PBM binding z-score (relative to random genomic background probes); higher = stronger binding; sequences stand for … in GC…GCGATTGACAGCGTAGAATGAAGG
Test [1] concerns RARb homodimer (NR concentration 270 nM). The method in brief: (§1)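 Custom Agilent 4×180K protein-binding microarrays carried double-stranded probes. Their 34-nt variable regions held direct-repeat seeds, single-nucleotide variants, half-site ablations and random human genomic background sequences. Arrays were incubated 1 h with ligand-free nuclear receptor dimers in PBS pH 7.4, 2% milk, 0.02% Triton X-100, 1 mM DTT, 0.2 mg/mL BSA and 0.4 mg/ml salmon testes DNA. Antibodies against each partner (one per run) detected binding, and scanned fluorescence was regression-normalized. Binding z-scores use random background probes as reference.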

The test system of test [2] is RARg:RXRa (NR concentration 270 nM, RXRa partner concentration 90 nM). A digest of the protocol:
as §1

In test [3] the test system is RARg homodimer (NR concentration 270 nM). A digest of the protocol: as §1
Test [4] has as its system RXRa DBDmut IVT, anti-RXR (DBD mutation: RXRa K156A/R161A, NR concentration 90 nM). A digest of the protocol: as §1
Test [5] relates to RXRa homodimer (NR concentration 180 nM). A digest of the protocol: as §1
Test [6] concerns THRa:RXRa (NR concentration 90 nM, RXRa partner concentration 90 nM). A digest of the protocol:
as §1

In test [7] the test system is THRa homodimer (NR concentration 90 nM). A digest of the protocol:
as §1

The test system of test [8] is VDR homodimer (NR concentration 270 nM). The method in brief:
as §1

As for AGAATGAGTTTATTAAGATCAGGGAATTGCGGTC, the PBM binding z-score in test [1] was 0.079; in test [2] it was -0.0299; in test [3], 0.321; in test [4] it was 3.88; in test [5], 0.093; in test [6], 0.265. Moreover, the PBM binding z-score in test [7] amounted to 0.231; in test [8], 3.05.
As to CCTACTGGGCCCAAAAGGTCATTGATGCCGATAA, the PBM binding z-score in test [1] was 4.35; in test [2] it was 4.87; in test [3], 4.11; in test [4] it was -0.121; in test [5], 5.65; in test [6] it was 3.15. The PBM binding z-score in test [7] was 0.687; in test [8] it was 1.84.
CCGACTGGGGCAAGGTTGCCATAACGCACAGCCA: the PBM binding z-score in test [1] was 0.376; in test [2], 0.327; in test [3], 0.556; in test [4], -0.586; in test [5], 0.107; in test [6] it was 0.0473. Further, the PBM binding z-score in test [7] is -0.389; in test [8] it was -0.526.
TAGCCTAGGTCAGATCGCGCCAGTATACGCTATA: the PBM binding z-score in test [1] was 1.68; in test [2], 2.64; in test [3], 3.2; in test [4], -0.216; in test [5], 1.22; in test [6] it was 1.61. The figures for the PBM binding z-score in test [7] and in test [8] were 0.165 and -0.0657, respectively.
Regarding TCTTGTAAATCAGCAGGTTAAGAAAGCTGGCCAA, the PBM binding z-score was -0.0241 in test [1]; -0.0885 in test [2]; -0.347 in test [3]; 0.924 in test [4]; 0.361 in test [5]; 0.32 in test [6]. For the same sequence, the PBM binding z-score is -0.393 in test [7] and -0.269 in test [8].
As for ATCTCTAGGTAAAATTTCAGTGAATCCCGAGGAT, the PBM binding z-score in test [1] is -0.0962; in test [2], 0.558; in test [3], 0.537; in test [4] it was 0.113; in test [5], 0.367; in test [6], 0.328. Also, the PBM binding z-score in test [7] was 0.331; in test [8], -0.51.
Regarding ATCTCTAGGTAACCAAGTTCAATGAATGCCGAAC, the PBM binding z-score in test [1] stood at 1.68; in test [2] it was 0.955; in test [3], 1.08; in test [4] it was 1.64; in test [5], 0.925; in test [6], 1.89. For the same sequence, the PBM binding z-score amounted to 0.952 in test [7] and 3.84 in test [8].
Take CCTAATGGGCCATTCAGAGGTCATTGATCATATG: the PBM binding z-score is 4.03 in test [1]; 4.62 in test [2]; 2.88 in test [3]; 1.45 in test [4]; 4 in test [5]; 3.16 in test [6]. Besides, the PBM binding z-score in test [7] worked out at 1.19; in test [8], 3.03.
Regarding CCAGACAGGTGAGAAGGTCACTCAGCCTCGATTA, the PBM binding z-score was determined as 4.12 in test [1]; 4.65 in test [2]; 3.85 in test [3]; 0.8 in test [4]; 3.76 in test [5]; 2.46 in test [6]. The PBM binding z-score in test [7] is 0.916; in test [8], 1.36.
Take TGAATGAGGTTAAAGAGCAGGGAACGTGGCGTCG: the PBM binding z-score in test [1] is 0.754; in test [2] it was 2.13; in test [3], 1.34; in test [4] it was 1.01; in test [5] it was 3.19; in test [6] it was 2.39. Moreover, the PBM binding z-score came to 0.467 in test [7] and 0.665 in test [8].
As to ATCGAAATGTCGACGAGGTGAGTATACACCGTTT, the PBM binding z-score is 0.224 in test [1]; 0.712 in test [2]; 0.657 in test [3]; -0.0108 in test [4]; 0.492 in test [5]; 1.43 in test [6]. For the same sequence, the results for the PBM binding z-score in test [7] and in test [8] were 0.345 and -0.13, respectively.
GCTATTAGTGGAAAGGGCAACCGAATGATTCTCG: the PBM binding z-score is 1.77 in test [1]; 1.05 in test [2]; 1.12 in test [3]; 0.693 in test [4]; 0.775 in test [5]; 0.344 in test [6]. Moreover, the PBM binding z-score in test [7] was -0.457; in test [8], -0.143.
For TTATCAAGGTGAAGGTCGTTGATCCCTCTGTAGA, the PBM binding z-score in test [1] is 1.82; in test [2] it was 1.55; in test [3], 1.33; in test [4], 0.598; in test [5] it was 1.89; in test [6], 2.68. Moreover, the PBM binding z-score stood at 1.3 in test [7] and 1.23 in test [8].
Turning to ACTAGCAAGCCAAGGGTCACTCAAGATTAGTCCG, the PBM binding z-score in test [1] came to 3.62; in test [2] it was 3.45; in test [3], 3.58; in test [4], 0.334; in test [5], 3.69; in test [6], 2.51. Moreover, the results for the PBM binding z-score in test [7] and in test [8] were 0.0458 and 1.08, respectively.
